Measurements published in PubChem BioAssay (NCI).
The panel holds about 83,000 compounds, 20% with a hit somewhere; the sample as a whole holds those more often.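 Step 1: grow cells in 96-well plates. Step 2: add test compound at a single concentration. Step 3: incubate 48 h. Step 4: record percent growth.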 Activity calls are given as the source filed them. Rule for the calls: active = growth percent below 10; inactive = the rest.

System: UO-31 renal
Assay: NCI-60 one-dose screen, 48 h (100 = growth as untreated, 0 = no growth, -100 = all killed)
Settings: 10 µM unless noted

SMILES | growth
OC(c1ccccc1)(c1ccccc1)c1ccccc1-c1ccccc1 | 78.5% (inactive)
Clc1ccc(-c2nc(-c3c[nH]c4ncccc34)cs2)cc1 | 65.7% [100 µM] (inactive)
CC(=O)c1cc(-c2ccccc2N)n(-c2ccc3c(c2)OCO3)c1C | 40.2% (inactive)
CC1O[C@@H]2C[C@@](O)([C@H]1O)n1c3ccccc3c3c4c(c5c6ccccc6n2c5c31)C(=O)NC4=O (stereo not given in full) | 24.8% (inactive)
COC(=O)/C(CCC=C(C)C)=C1\[C@@H](OC(C)=O)C[C@@]2(C)[C@H]1CC(=O)[C@H]1[C@@]3(C)CCC(N4CCCC4)[C@@H](C)[C@@H]3CC[C@@]12C (stereo not given in full) | 70.2% (inactive)
CN(C)c1ccc(/C=C2/C=C(c3ccccc3)OC2=O)cc1 | 73.7% (inactive)
COc1cc(-c2nc3occn3c2-c2ccnc(NCCCNS(=O)(=O)c3ccccc3)n2)ccc1F | 11.5% (inactive)
O=C(Nc1ccccc1)c1sc(-c2ccccc2)cc1O | 86.5% (inactive)
CCOC(=O)c1c2c(n3c1NCC3)-c1ccccc1C2=O | 39.8% (inactive)
C/C(=N\Nc1nc(C)cs1)c1cc2ccccc2o1 | 55.4% (inactive)
CCOC(=O)C1=C(c2ccccc2)N=c2s/c(=C/c3ccc(Br)cc3)c(=O)n2C1c1ccc(O)cc1 (stereo not given) | 78.5% (inactive)
COc1ccc(C2CC(c3ccc(Nc4nc(Nc5ccc(F)cc5)nc(Nc5ccc(F)cc5)n4)cc3)=NN2C(C)=O)cc1 (stereo not given) | 97.7% (inactive)
c1ccc2cc(Cn3c[n+](Cc4ccc5ccccc5c4)c4ccccc43)ccc2c1 | 53.6% (inactive)
CN1CCN(c2ccc3c(c2)nc(NNC(=O)c2cnccn2)c2cccn23)CC1 | 3.3% (active)
Cc1cc(C)c(-c2c(O)c(Br)c(-c3c(C)cc(C)c(Br)c3C)c(O)c2Br)c(C)c1Br | -29.9% (active)
CCCCCCCCCCCCCCCCCCOc1ccccc1CC(=O)NCC[N+]1(C)CCOCC1 | 77.3% (inactive)
O=C(/C=C/c1cccc(Cl)c1)c1cccc(OCCCCOc2cccc(C(=O)/C=C/c3cccc(Cl)c3)c2)c1 | 72% (inactive)
Cc1ccc(-c2nc(C#N)c(S(=O)(=O)NCCO)o2)cc1 | 62.1% (inactive)
NC(=O)c1ccc(NC(=O)c2oc3ccccc3c2-c2cnn(-c3ccccc3)c2)cc1 | -1.76% [50 µM] (active)
O=C(CBr)CN1C(=O)c2ccccc2C1=O | 88.8% (inactive)

SMILES | growth
CCN(CC)c1ccc(/C=C\c2cc(C)c3cc(C)ccc3n2)cc1 | 26.6% (inactive)
C=CCN=C(N)SCCCCCCSC(N)=NCC=C | 80.6% (inactive)
Clc1nn2c(Cn3cnc4c(NCc5ccccc5)ncnc43)nnc2c2ccccc12 | 21.7% (inactive)
CCOC(=O)c1ccc2c(c1)c1c(C)c3ccncc3c(C)c1n2C | -13.4% (active)
CCCCCCCCn1ccc2cc(NC(=O)Cn3cc(CN4CCCCCC4)nn3)ccc21 | -87.6% (active)
N#CC(C#N)N=Nc1ccc(Cl)cc1Cl | 57.8% (inactive)
Brc1ccc(-c2cnc3nonc3n2)cc1 | 63.6% (inactive)
COc1cccc(C(=O)OCC(O)C(=O)NC23CC4CC(CC(C4)C2)C3)c1 (stereo not given) | 87.1% (inactive)
O=C(Nc1cccc(NC(=O)C2CCCCC2)c1)c1ccccn1 | 88.7% (inactive)
Cc1cc(C)cc(Nc2ccc([N+](=O)[O-])c(NCCN3CCOCC3)n2)c1 | 23.1% (inactive)
O=C(Nc1cccnc1Nc1ccc(Cl)cc1)c1cn(Cc2ccc(F)cc2)nn1 | 70.9% (inactive)
Cn1c(=O)c2c(c3ccccc31)OC(N)=C(C#N)C21C(=O)c2ccccc2C1=O | 61.4% (inactive)
COc1cccc(/C=C2\COc3ccc(O)cc3C2=O)c1 | 69.1% (inactive)
CCc1cccc(Sc2cc(C(=O)N3Cc4ccc(OCCN(C)C)cc4C3)ccc2O)c1 | 56.5% (inactive)
C=C(CN1CC=CCC1)[C@@H]1CC[C@]2(CO)CC[C@]3(C)[C@H](CC[C@@H]4[C@@]5(C)CC[C@H](O)C(C)(C)[C@@H]5CC[C@]43C)[C@@H]12 | 93.7% (inactive)
COc1ccc(/C(C)=C(\c2ccc(Cl)cc2)c2ccc(OCCN3CCCC3)cc2)cc1 | 35.2% (inactive)
CC/C(Cc1ccccc1)=C(\c1ccc(OCCN2CCCCCC2)cc1)c1ccc(OC(=O)NCc2ccccc2)cc1 | 59.2% (inactive)
N=c1sc(Cc2cc(Cl)ccc2Cl)cn1CC(=O)c1ccccc1 | 43.9% (inactive)
Cc1cc(C(=O)Nc2cc(Nc3ncccc3-c3ncnc4nc[nH]c34)ccc2F)cc(C(F)(F)F)c1 | 94.1% (inactive)
C[C@@H]1O[C@@H](O[C@@H]2C[C@H](c3ccc4c(c3O)C(=O)C3=C(C4=O)[C@@]4(O)C(=O)C[C@](C)(O)C[C@@]4(O)C=C3)O[C@H](C)[C@H]2O)C[C@H](O)[C@@H]1O | 78.9% (inactive)
